# Screen size: about 310,000 compounds; about 14,000 (4.5%) showed an effect of 50% or more. The effect is printed as a negative number. The sample holds strong results, similar compounds and a random draw of the others, so the mix is not that of the screen.
# Molecular target: human ether-à-go-go-related gene (hERG) potassium channel (human, UniProt Q12809)
# Experiment: primary screen, population patch clamp on CHO cells stably expressing hERG; higher = less effect of the substance
# 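Further: peak tail current of the secondary pulse compared with the same well before compound.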
# Sequence of human ether-à-go-go-related gene (hERG) potassium channel (Q12809 whole entry, looked up): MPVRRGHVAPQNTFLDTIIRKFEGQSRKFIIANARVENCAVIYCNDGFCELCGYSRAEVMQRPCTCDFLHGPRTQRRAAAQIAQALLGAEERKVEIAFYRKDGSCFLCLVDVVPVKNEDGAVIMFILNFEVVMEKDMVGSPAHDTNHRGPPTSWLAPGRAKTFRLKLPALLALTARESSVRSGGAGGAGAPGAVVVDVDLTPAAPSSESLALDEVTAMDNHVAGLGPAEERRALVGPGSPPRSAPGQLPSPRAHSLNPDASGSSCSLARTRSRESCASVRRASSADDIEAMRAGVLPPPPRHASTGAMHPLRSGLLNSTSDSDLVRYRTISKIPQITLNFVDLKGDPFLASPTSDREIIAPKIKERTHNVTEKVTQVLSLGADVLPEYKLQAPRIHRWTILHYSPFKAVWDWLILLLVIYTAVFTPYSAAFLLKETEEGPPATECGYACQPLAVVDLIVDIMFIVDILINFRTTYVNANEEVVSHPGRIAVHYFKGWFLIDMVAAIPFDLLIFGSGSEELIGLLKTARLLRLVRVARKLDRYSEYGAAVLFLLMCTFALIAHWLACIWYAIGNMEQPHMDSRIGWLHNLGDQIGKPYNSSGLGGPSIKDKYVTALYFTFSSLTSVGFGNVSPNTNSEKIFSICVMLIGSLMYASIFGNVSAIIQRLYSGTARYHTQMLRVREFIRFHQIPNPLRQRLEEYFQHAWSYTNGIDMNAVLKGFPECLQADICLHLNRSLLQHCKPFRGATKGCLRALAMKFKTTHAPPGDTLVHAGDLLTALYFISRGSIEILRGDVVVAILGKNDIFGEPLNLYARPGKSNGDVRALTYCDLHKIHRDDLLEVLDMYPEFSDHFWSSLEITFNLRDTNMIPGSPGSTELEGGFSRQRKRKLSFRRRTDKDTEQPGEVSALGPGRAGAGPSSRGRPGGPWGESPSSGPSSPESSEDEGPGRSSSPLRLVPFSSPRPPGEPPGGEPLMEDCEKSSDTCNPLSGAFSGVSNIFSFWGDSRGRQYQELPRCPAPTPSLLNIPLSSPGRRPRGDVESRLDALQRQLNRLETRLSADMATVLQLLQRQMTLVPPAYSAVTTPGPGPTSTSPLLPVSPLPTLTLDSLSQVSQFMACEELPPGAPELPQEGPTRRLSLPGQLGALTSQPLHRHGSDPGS
row,SMILES,"hERG current change (%, negative = inhibition) at 10uM [%]"
1,COc1ccc(C(=O)C2CCCN(Cc3cnc(N4CCOCC4)s3)C2)c(OC)c1 (stereo not shown),-46.9
2,O=C(c1ccco1)N1CCN(Cc2cc(=O)c(OCc3c(F)cccc3Cl)co2)CC1,-58
3,CCCCN(C)C(=S)Nc1ccc(Oc2ccccc2)cc1,-2.38
4,CCOc1cc(/C=C2\NC(=S)N(C)C2=O)ccc1OCc1ccc(C(=O)O)cc1,14.6
5,COc1ccc(CNC(=S)Nc2ccccc2)cc1,7.34
6,COc1ccc2cnn(-c3ccc(OC(F)(F)F)cc3)c(=O)c2c1OC,-6
7,Cc1csc(NC(=O)CSc2nc(=O)n(CCN(C)C)c3c2CCCC3)n1,-55.9
8,CCCN1CCCc2ccccc21.Cl,7.61
9,O=C(Cn1nc(CNc2ccc(Cl)cc2)[n+]2c1CCCCC2)c1ccc(Cl)cc1.[Br-],-8.17
10,Cc1ccc(NC(=S)NC2CC3CCCC(C2)N3Cc2ccco2)cc1 (stereo not shown),-52.8
11,Cc1onc(-c2ccccc2)c1C(=O)Nc1sc2c(c1C(N)=O)CCC2,6.44
12,Cc1cc(NCCCN2CCOCC2)n2ncc(-c3ccc(Cl)cc3)c2n1,0.66
13,COc1ccc(OCc2cc(C(=O)NCc3nc(C)cs3)no2)c(Cl)c1,-17.2
14,COc1cc(NS(=O)(=O)c2ccc(NC(C)=O)cc2)ncn1,0.81
15,C=CCc1ccccc1OCC(O)CNC (stereo not shown),12
16,CC(=O)NC12CC3CC(C1)CC(C(=O)Nc1nc4ccc(S(C)(=O)=O)cc4s1)(C3)C2,-1.14
17,COc1ccc(C2SCC(C(=O)NCc3ccc(F)cc3)N2C(C)=O)cc1 (stereo not shown),-20.2
18,O=C(Nc1ccc(N2CCN(Cc3ccccc3)CC2)cc1)c1cccnc1,-14.4
19,CCn1c(SCC(=O)Nc2ccc(C(C)=O)cc2)nc2c([nH]c3ccccc32)c1=O,5.85
20,CC(=O)N1CCCN(Cc2cn(-c3cc(C)ccc3C)nc2-c2ccccc2)CC1,-30.3
21,Cc1ccc(-c2cc(C(=O)N3CCN(c4ccccc4O)CC3)c3ccccc3n2)cc1,-1.9
22,Cc1ccc(Cc2c(C)nc3nc(SCC(=O)NCCCN4CCCC4)nn3c2C)cc1,-28.4
23,COCCN(C(=S)Nc1ccc(OC)c(Cl)c1)C1CCN(C(C)C)CC1,-35.9
24,CCCN(CC1CC1)C(=O)COc1ccccc1C(=O)NCc1ccccc1,-56
25,CC[C@H]1CN(C)C[C@@]2(C(=O)OC)Cc3c([nH]c4ccccc34)C(=O)C[C@@H]12,9.71
26,Cc1[nH]c2ccccc2c1/C=N/Nc1ccc([N+](=O)[O-])cc1,3.95
27,Cc1cc(NC(=O)COc2cccc(Oc3ccccc3)c2)no1,13.5
28,O=C(NC1CCCC1)C(c1ccncc1)N(C(=O)c1ccco1)c1ccc(Cl)cc1 (stereo not shown),-4.59

row,SMILES,"hERG current change (%, negative = inhibition) at 10uM [%]"
1,O=C(c1ccc2c(c1)OCO2)C1CCCN(C2CCN(CCc3ccccc3)CC2)C1 (stereo not shown),-69.3
2,CCOC(=O)Cc1csc(NC(=O)CN(C)S(=O)(=O)c2ccc3c(c2)CCC(=O)N3)n1,-15.9
3,O=C(O)C1CC(=O)N(c2ccc(F)cc2)C1 (stereo not shown),14.1
4,O=C(c1ccco1)N1CCN(C(=O)c2cn(-c3ccccc3)nc2-c2ccccc2)CC1,-86.5
5,COc1ccc(NC(=S)N2CCN(Cc3ccccc3)CC2)cc1,0.401
6,COc1cc(OC)cc(C(=O)N[C@H](C(=O)Nc2ccc3c(c2)OCO3)C(C)C)c1,11
7,O=C(NCC1CCCO1)C(=O)N/N=C/c1c(F)cccc1Cl (stereo not shown),8.04
8,CO/N=C/C=C1/N(C)c2ccccc2C1(C)C,19.8
9,OCC1CCCN(Cc2cn(Cc3ccccc3)nc2-c2cc3ccccc3o2)C1 (stereo not shown),-41.9
10,Cl.OCCNc1nc(NCc2ccccc2)c2ccccc2n1,-54.6
11,CCOc1ccccc1/C=N/Nc1nc2c(N)ncnc2n1[C@H]1O[C@@H](CO)[C@H](O)[C@@H]1O,-9.61
12,CCOC(=O)N1CCN(Cc2nc3cc([N+](=O)[O-])ccc3n2CC)CC1,-51.9
13,CCCCN(Cc1ccccc1)C1CCN(CCc2ccccc2)CC1,-72.2
14,NCCSc1c(-c2ccccc2)[nH]c2ccccc12,-12.1
15,CC(C)Cn1c(N)c(C(=O)COC(=O)Cc2cccc(C(F)(F)F)c2)c(=O)n(C)c1=O,-54.5
16,Cc1cc(=O)[nH]c(N/N=C/c2sccc2C)n1,-1.84
17,CCNc1nc(SCC(=O)Nc2ccc(Cl)c(Cl)c2)nc(N(C)C)n1,14.8
18,CCS(=O)(=O)N1N=C(c2cccc(NS(C)(=O)=O)c2)CC1c1ccccc1 (stereo not shown),-16.9
19,CCOC(=O)c1cnc2nc(NCc3ccc(OCc4ccccc4)cc3)[nH]n2c1=O,5.06
20,O=C(OCC(=O)N1CCCC1=O)C1CCN(S(=O)(=O)c2ccc(Cl)c(C(F)(F)F)c2)CC1,5.31
21,COc1cccc(CN2CCN(C(c3ccccc3)c3ccccc3)CC2)c1O.O=C(O)C(=O)O,-64.5
22,CCOc1ccc(OCC(=O)OCC(=O)N2CCN(C(=O)c3ccco3)CC2)cc1,-21.9
23,O=C(c1ccco1)N1CCN(c2cc(C(F)(F)F)nc3ncnn23)CC1,-16.7
24,O=C(COc1ccc(Cl)cc1)Nc1ccc(C(=O)NCc2cccnc2)cc1,-36.8
25,CN(C)CCCNc1nc(-c2ccccc2)nc2ccccc12.Cl,-13.5
26,NC(=O)c1ccccc1OCC(=O)Nc1ccc2c(c1)CCC2,5.27
27,O=C(c1ccc(F)c(S(=O)(=O)N2CCOCC2)c1)N1CCN(c2ccc(F)cc2)CC1,-60.5
